Data on one compound can be found in PubChem BioAssay AID2284084 (EPA ToxCast).

Activity calls are given as the source filed them. Rule for the calls: active = hit-call score of the fitted dose curve at least 0.9, where 1 is the maximum; inactive = score below 0.9.

In general, AC50 refers to the concentration at which the activity in the assay is half-maximal.

In this assay the target is human CK1alpha CK1 Kinase, CSNK1A1 (gene 1452) (UniProt P48729). The assay can be described thus: ERF_TW_ENZ_hCSNK1A1: Eurofins (ERF) Enzymatic Radiometric [10 uM ATP] Assay for human CK1alpha CK1 Kinase. How it is done: ERF_TW_ENZ_hCSNK1A1 is a biochemical, single-readout assay that uses extracted gene-proteins in a cell-free assay. Measurements were taken 0.5 hour after chemical dosing in a 96-well plate. See CK1alpha Human CK1 Kinase Enzymatic Radiometric Assay [10 uM ATP], Panlabs.ERF_TW_ENZ_hCSNK1A1 is an assay component calculated from the ERF_TW_ENZ_hCSNK1A1 assay. It is designed to measure enzyme activity using a type of enzyme reporter as detected by scintillation counting with radiometry technology.Data from the assay component ERF_TW_ENZ_hCSNK1A1 was analyzed at the assay endpoint, ERF_TW_ENZ_hCSNK1A1, in the positive analysis fitting direction relative to DMSO as the negative control and baseline of activity. Using a type of enzyme reporter, loss-of-signal activity can be used to understand changes in enzymatic activity as they relate to gene CSNK1A1. To generalize the intended target to other relatable targets, this assay endpoint is annotated to the kinase intended target family, where the subfamily is serine/threonine kinase.
Sequence of human CK1alpha CK1 Kinase, CSNK1A1 (gene 1452) (P48729 whole entry, looked up): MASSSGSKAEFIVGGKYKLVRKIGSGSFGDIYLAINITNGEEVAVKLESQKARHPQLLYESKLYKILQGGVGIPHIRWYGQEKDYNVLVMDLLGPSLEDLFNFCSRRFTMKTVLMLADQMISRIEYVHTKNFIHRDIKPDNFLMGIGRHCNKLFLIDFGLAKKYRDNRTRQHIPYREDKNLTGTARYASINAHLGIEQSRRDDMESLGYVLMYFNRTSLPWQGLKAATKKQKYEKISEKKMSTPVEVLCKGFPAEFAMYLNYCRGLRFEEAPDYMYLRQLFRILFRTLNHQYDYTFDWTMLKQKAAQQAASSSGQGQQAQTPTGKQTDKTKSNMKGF
CK1alpha (h) is incubated for 120 minutes at room temperature, with KRRRALS(p)VASLPGL (SP15) as substrate, and PP1 Analog II. 1NM-PP1 as control inhibitor. Test Sample Requirements: Compound should be supplied in 100%DMSO. We require a stock solution at a concentration of at least 50x higher than the Final Assay Concentration of your cpd. […]
As to `O=C(/C=C/c1ccc(O)cc1)CC(=O)/C=C/c1ccc(O)cc1`, the AC50 is 872 nM (active).
